Active and inactive are the calls of the source.

The test system of experiment [1] is Human papillomavirus type 1a protein E7 (residues 44-93). Nature of the experiment: small molecules binding HPV E7 44-93 – biochemical, small-molecule microarray, residues 44-93, 635 nm fluorescence, primary screen (AID 1108).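 Also: E7 fragment applied at 1 µg/mL in TBST for 1 h at 4 C; score combines spot fluorescence with its signal to noise ratio.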 As to conditions: fluorescence 635 nm, higher = more signal.
Experiment [2] is described as follows: hepatitis C replication reporter changes, two-sided – Huh7 cells, luciferase reporter, HCV replication inhibitor project, primary screen (AID 1109).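 Also: huh7 hepatoma cells harbouring a luciferase neomycin HCV replicon reporter; luciferase luminescence as measure of HCV replicon replication; test concentration not given here.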 The following applies: Huh7 HCV replicon luciferase reporter, 48 h; higher = more signal. (In general: In a reporter assay the amount or activity of a reporter protein is the signal.)
Experiment [3] addresses Left-right determination factor 2 (Homo sapiens) (UniProt O00292). Nature of the experiment: small molecules binding LEFTY2 protein – biochemical, small-molecule microarray, 635 nm fluorescence scan, primary screen (AID 1110). As to conditions: higher = more signal.
The target of experiment [4] is Calmodulin-1 (Homo sapiens) (UniProt P0DP23). Nature of the experiment: small molecules binding calmodulin-1 with EGTA – biochemical, small-molecule microarray, Cy5-labelled CALM1, profiling panel (AID 1111).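 Also: labelled calmodulin applied in Tris saline Tween buffer holding calcium plus EGTA and DTT.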 As to conditions: Cy5-CALM1 binding fluorescence, higher = more signal.
The target is the same in experiment [5]. Nature of the experiment: small molecules binding Ca-loaded calmodulin-1 – biochemical, small-molecule microarray, Cy5-labelled CALM1, plus calcium, artefact control for SMM control-protein annotation, profiling panel (AID 1112).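 Also: score merges spot fluorescence with signal to noise from triplicate slides.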 As to conditions: Cy5-CALM1 binding fluorescence, higher = more signal.
Experiment [6] is described as follows: probe aWnt5a binding to arrayed compounds – biochemical, biotinylated probe, 635/667 nm fluorescence, primary screen (AID 1113).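 Also: score merges 667 nm fluorescence intensity with signal-to-noise per printed feature.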 As to conditions: small-molecule microarray, higher = more signal.
Experiment [7] in a line: probe aShh binding to arrayed compounds – biochemical, biotinylated probe, 635/667 nm fluorescence, primary screen (AID 1114).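 Also: probe is biotin-labelled aShh protein from a stem cell growth factor screen; measures binding of labelled protein to compounds printed on the slide; score merges feature fluorescence at 667 nm with signal-to-noise.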 The following applies: small-molecule microarray, higher = more signal.
Experiment [8] can be described thus: probe aNog binding to arrayed compounds – biochemical, biotinylated probe, 635/667 nm fluorescence, primary screen (AID 1115).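 Also: probe is biotinylated aNog protein used at 0.15 µg/mL for 1 h at 4 C; z-score combines 667 nm fluorescence of each spot with its signal to noise.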 The following applies: small-molecule microarray, higher = more signal.
For experiment [9], the target named is Torsin-1A-interacting protein 1 (Homo sapiens) (UniProt Q5JTV8). The experiment in a line: compound microarray binding of lysate hLAP1 – cell lysate, small-molecule microarray, COS7 lysate, 635/667 nm fluorescence, primary screen (AID 1116). As to conditions: 635 nm fluorescence, higher = more signal.
For experiment [10], the target named is Alpha-bungarotoxin (Bungarus multicinctus) (UniProt P60615). The experiment in a line: compounds binding labelled alpha-BTX control protein – biochemical, small-molecule microarray, Alexa647 label, 635/667 nm fluorescence, artefact control for SMM control protein annotation, profiling panel (AID 1117). As to conditions: alpha-BTX-A647 binding fluorescence, higher = more signal.

The next experiment has as its target Albumin (Bos taurus) (UniProt P02769). The experiment in a line: compounds binding labelled BSA control protein – biochemical, small-molecule microarray, Alexa647 label, 635/667 nm fluorescence, artefact control for SMM control protein annotation, profiling panel (AID 1118).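 Also: score merges 667 nm emission intensity and signal-to-noise per printed compound spot.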 As to conditions: BSA-A647 binding, fluorescence 635 nm, higher = more signal.
Experiment [11] can be described thus: probe aXIP binding to arrayed compounds – biochemical, NeuroSMM set, 635/667 nm fluorescence, primary screen (AID 1119).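 Also: probe is the protein aXip251-270 applied at 1 µg/mL to compound-printed slides; binding of probe to printed compounds measured as 667 nm fluorescence plus signal to noise.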 The following applies: small-molecule microarray, higher = more signal, called active from +8 up or from −8 down.
Experiment [12] in a line: probe aNOTCH3 binding on compound microarray – biochemical, small-molecule microarray, 635/667 nm fluorescence, primary screen (AID 1120).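 Also: probe is a biotin-tagged antibody raised against NOTCH3 rather than NOTCH3 protein; score merges spot fluorescence near 667 nm with spot signal to noise.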 As to conditions: higher = more signal.
A short description of experiment [13]: probe aNOTCH2 binding on compound microarray – biochemical, small-molecule microarray, 635/667 nm fluorescence, primary screen (AID 1121).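 Also: score merges feature fluorescence read at 667 nm with its signal to noise.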 The following applies: higher = more signal.
Experiment [14] deals with Carbonic anhydrase 2 (Homo sapiens) (UniProt P00918). Nature of the experiment: compounds binding carbonic anhydrase 2 – biochemical, small-molecule microarray, Alexa647-labelled CAII, profiling panel (AID 1122). As to conditions: CAII-A647 binding fluorescence, higher = more signal.
Experiment [15] in a line: COS7 lysate on small-molecule microarray, probe aHis, 635 nm (AID 1123).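 Also: z-score combines 667nm fluorescence intensity with signal-to-noise per printed compound spot.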 The following applies: COS7 cell lysate, fluorescence, higher = more signal.
The nature of experiment [16]: probe aLAP1 signal on lysate-treated microarray – cell lysate, small-molecule microarray, COS7 lysate, primary screen (AID 1124).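 Also: lysate comes from COS7 cells expressing LAP1 and is applied at 0.3 µg/mL; score merges spot fluorescence near 667 nm with signal-to-noise over triplicate slides.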 The following applies: probe aLAP1, fluorescence, higher = more signal.
A further experiment relates to Sam68 (KHDRBS1). The experiment in a line: compounds binding KHDRBS1 protein – biochemical, small-molecule microarray, 635 nm fluorescence, primary screen (AID 1125).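 Also: score merges 667 nm channel intensity with signal to noise over triplicate slides.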 The following applies: higher = more signal.
Experiment [17] deals with Chordin-like protein 2 (CHRDL2). The experiment in a line: compounds binding chordin-like 2 – biochemical, small-molecule microarray, 635 nm fluorescence, primary screen (AID 1126).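 Also: printed compound slides probed with Chrdl2 protein at 4 µg/mL for 1 h at 4 C; score merges 667 nm emission intensity with signal to noise over three replicate slides.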 The following applies: fluorescence 635 nm, higher = more signal.
The target of experiment [18] is Concanavalin-A (Canavalia ensiformis) (UniProt P02866). Nature of the experiment: compounds binding concanavalin A lectin – biochemical, small-molecule microarray, Alexa647 label, 635 nm, artefact control for SMM control protein annotation, primary screen (AID 1127).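 Also: z combines 667 nm emission intensity with signal-to-noise across three replicate slides.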 The following applies: ConA-A647 binding fluorescence, higher = more signal.
Concanavalin-A (Canavalia ensiformis), sequence (P02866 whole entry, looked up): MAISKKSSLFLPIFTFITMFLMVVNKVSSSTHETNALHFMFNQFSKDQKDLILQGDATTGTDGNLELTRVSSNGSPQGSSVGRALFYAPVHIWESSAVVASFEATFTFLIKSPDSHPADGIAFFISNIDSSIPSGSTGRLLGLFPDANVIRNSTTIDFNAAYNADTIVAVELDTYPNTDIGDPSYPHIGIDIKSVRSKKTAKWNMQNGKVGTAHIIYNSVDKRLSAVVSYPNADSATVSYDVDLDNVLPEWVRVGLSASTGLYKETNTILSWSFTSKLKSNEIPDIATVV

Left-right determination factor 2 (Homo sapiens), sequence (O00292 whole entry, looked up): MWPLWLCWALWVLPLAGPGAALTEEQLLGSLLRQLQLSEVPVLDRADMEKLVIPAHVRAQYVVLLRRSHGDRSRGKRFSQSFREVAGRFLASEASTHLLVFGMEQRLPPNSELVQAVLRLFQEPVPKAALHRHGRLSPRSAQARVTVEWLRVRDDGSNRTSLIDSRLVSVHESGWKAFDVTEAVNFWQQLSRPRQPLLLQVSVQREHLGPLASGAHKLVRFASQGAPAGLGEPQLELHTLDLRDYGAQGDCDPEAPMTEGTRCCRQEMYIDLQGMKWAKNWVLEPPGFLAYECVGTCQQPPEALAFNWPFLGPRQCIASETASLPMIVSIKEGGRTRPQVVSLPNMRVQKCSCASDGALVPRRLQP
Albumin (Bos taurus), sequence (P02769 whole entry, looked up): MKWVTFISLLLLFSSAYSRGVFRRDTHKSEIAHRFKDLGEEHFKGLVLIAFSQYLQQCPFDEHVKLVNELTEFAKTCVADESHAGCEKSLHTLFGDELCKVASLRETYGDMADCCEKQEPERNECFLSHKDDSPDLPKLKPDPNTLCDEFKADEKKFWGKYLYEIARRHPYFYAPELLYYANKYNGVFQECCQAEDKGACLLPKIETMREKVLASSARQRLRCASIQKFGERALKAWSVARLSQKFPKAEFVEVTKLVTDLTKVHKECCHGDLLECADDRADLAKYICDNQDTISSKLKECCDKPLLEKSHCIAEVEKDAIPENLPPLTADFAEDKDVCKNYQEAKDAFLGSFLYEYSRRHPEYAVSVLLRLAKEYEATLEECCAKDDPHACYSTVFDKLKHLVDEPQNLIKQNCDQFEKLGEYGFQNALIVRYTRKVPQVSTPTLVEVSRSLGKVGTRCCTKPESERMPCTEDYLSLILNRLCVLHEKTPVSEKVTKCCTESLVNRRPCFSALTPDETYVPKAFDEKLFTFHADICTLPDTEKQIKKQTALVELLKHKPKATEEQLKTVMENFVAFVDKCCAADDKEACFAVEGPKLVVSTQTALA
Alpha-bungarotoxin (Bungarus multicinctus), sequence (P60615 whole entry, looked up): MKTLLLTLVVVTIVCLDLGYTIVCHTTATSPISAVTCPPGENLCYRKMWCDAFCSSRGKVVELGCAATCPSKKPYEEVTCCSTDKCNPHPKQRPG
Torsin-1A-interacting protein 1 (Homo sapiens), sequence (Q5JTV8 whole entry, looked up): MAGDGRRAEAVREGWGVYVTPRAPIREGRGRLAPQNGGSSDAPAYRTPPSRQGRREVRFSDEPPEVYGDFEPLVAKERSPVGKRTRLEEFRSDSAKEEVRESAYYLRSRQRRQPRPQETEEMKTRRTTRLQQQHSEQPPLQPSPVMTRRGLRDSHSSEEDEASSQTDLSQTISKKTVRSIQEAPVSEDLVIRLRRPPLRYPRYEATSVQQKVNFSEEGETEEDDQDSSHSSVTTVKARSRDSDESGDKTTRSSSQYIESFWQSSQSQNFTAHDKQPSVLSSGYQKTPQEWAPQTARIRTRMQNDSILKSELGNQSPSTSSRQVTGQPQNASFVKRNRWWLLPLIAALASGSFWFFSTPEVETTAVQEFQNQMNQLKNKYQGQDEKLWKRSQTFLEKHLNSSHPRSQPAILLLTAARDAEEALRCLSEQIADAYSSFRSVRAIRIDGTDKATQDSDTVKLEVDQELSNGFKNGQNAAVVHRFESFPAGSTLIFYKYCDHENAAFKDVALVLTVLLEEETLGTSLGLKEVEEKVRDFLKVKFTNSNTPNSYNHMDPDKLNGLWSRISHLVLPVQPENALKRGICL

Take `C=C(CCCC)C(=O)CC[C@H](OC(=O)c1cccnc1)c1ccc(CO)o1`: the composite z-score in [1] is 1.07; in experiment [3], 1.16; in experiment [4], 0.223; in experiment [5], -0.183; in experiment [6], -0.0462; in [7], 0.191. Also, the composite z-score in experiment [8] is -0.116; in [9] it was 0.706; in experiment [10] it was 0.542; with Albumin (Bos taurus), 0.133; in experiment [12] it was 0.19; in [13], -0.0323. Moreover, the composite z-score in [14] is 0.555; in experiment [15], 1.07; in [16], 1.06; with Sam68 (KHDRBS1), 1.3; in experiment [17] it was 0.608; in experiment [18], 1.1. The same molecule returned a z-score in experiment [2] of -1.26. Besides, the composite Z-score in experiment [11] is 0.0385 (inactive).

In the case of `C=C(COC)C(=O)CC[C@@H](OC(C)=O)c1ccc(OCCO)cc1`, the composite z-score in [1] is -0.133; in experiment [3], -0.374; in [4], -0.473; in [5], -0.621; in experiment [6] it was -0.154; in experiment [7] it was 0.0373. Besides, the composite z-score was 0.197 in experiment [8]; 0.119 in experiment [9]; 1.39 in [10]; -0.561 with Albumin (Bos taurus); 0.0426 in experiment [12]; -0.125 in experiment [13]. For the same molecule, the composite z-score was 0.648 in experiment [14]; 0.206 in [15]; -0.217 in experiment [16]; 0.744 in the experiment with Sam68 (KHDRBS1); -0.127 in experiment [17]; 0.891 in [18]. In experiment [2], this molecule came in with a z-score of -1.23. Further, the composite Z-score in [11] is 0.392 (inactive).

Consider `O=c1cccc(-c2ccccc2C(F)(F)F)o1`, for which the composite z-score was -0.438 in [1]; -0.747 in [3]; -0.294 in [4]; 0.243 in experiment [5]; 0.421 in [6]; 0.417 in experiment [7]. Also, the composite z-score is 1.08 in [8]; -0.211 in experiment [9]; -0.678 in experiment [10]; 0.747 in the experiment with Albumin (Bos taurus); 0.583 in experiment [12]; 0.581 in experiment [13]. Moreover, the composite z-score in experiment [14] was 0.354; in experiment [15] it was 0.491; in [16], -0.148; in the experiment on Sam68 (KHDRBS1) it was -0.519; in [17] it was -0.223; in experiment [18], -0.407. For the same molecule, the z-score in [2] is -0.445. Also, the composite Z-score in experiment [11] is 0.3 (inactive).

As to `COC(=O)[C@@]1(Cc2ccc(OC)cc2)[C@H]2c3cc(C(=O)N4CCCC4)n(CCc4ccc(OC)c(Br)c4)c3C[C@H]2CN1C(=O)c1ccccc1`, the composite z-score in experiment [1] is -0.027; in experiment [3], -0.38; in experiment [4] it was 2.19; in experiment [5], 0.967; in [6], -0.0519; in experiment [7] it was 0.865. Also, the composite z-score in experiment [8] is 2.37; in experiment [9] it was 2.06; in [10], -0.123; with Albumin (Bos taurus) it was 1.01; in [12], 0.0305; in [13], 0.162. The composite z-score is 0.895 in experiment [14]; 2.78 in experiment [15]; 1.11 in experiment [16]; 0.251 in the experiment on Sam68 (KHDRBS1); 0.257 in [17]; -0.234 in [18]. In experiment [2], the z-score came out at 0.0171. For the same molecule, the composite Z-score in experiment [11] was -0.004 (inactive).

Take `COCCOC(=O)N1C(=O)[C@@]2(c3cc(C#CC4=CCCCC4)ccc31)[C@H](C(=O)N1CCN(c3ncccn3)CC1)[C@H]1C(=O)O[C@H](c3ccccc3)[C@H](c3ccccc3)N1[C@@H]2c1ccccc1OCCO`: the composite z-score is 1.38 in [1]; 0.419 in [3]; 0.936 in experiment [4]; 0.473 in experiment [5]; -0.0778 in experiment [6]; -0.19 in experiment [7]. For the same molecule, the composite z-score in [8] was -0.0845; in [9], 0.961; in experiment [10], 0.903; with Albumin (Bos taurus), 0.768; in experiment [12], 0.0433; in experiment [13], -0.0928. Further, the composite z-score in [14] is 0.169; in experiment [15], 1.8; in experiment [16] it was 0.35; in the experiment with Sam68 (KHDRBS1), 1.31; in experiment [17] it was 0.277; in experiment [18] it was 1.11. In [2], this molecule displayed a z-score of -1.9. Further, in experiment [11], the composite Z-score was 0.0421 (inactive).

On to `COc1ccc(CCNC(=O)[C@@H]2c3ccccc3C(=O)N(CC34CC5CC(CC(C5)C3)C4)[C@H]2c2ccc(CO)cc2)cc1`, for which the composite z-score in experiment [1] is 1.29; in experiment [3] it was 0.453; in [4] it was 1.67; in experiment [5] it was 0.576; in [6] it was -0.0286; in experiment [7], 0.0381. The composite z-score in [8] is -0.338; in [9] it was 0.321; in experiment [10], 0.664; with Albumin (Bos taurus), 0.764; in experiment [12], 0.0206; in [13], -0.132. The composite z-score in experiment [14] is 0.539; in [15], 1.7; in [16] it was -0.0344; with Sam68 (KHDRBS1) it was 1.22; in experiment [17], 0.23; in experiment [18], 1.11. Besides, the z-score in experiment [2] is -2.34. In addition, in experiment [11], the composite Z-score was -0.422 (inactive).

Source of the values: PubChem BioAssay.
